Assays:
[1] = test system: Vero E6 infected with SARS-CoV-2; assay: morphology score (similarity to uninfected cells); higher = more like uninfected cells; settings: 24 h
[2] = test system: Vero E6 infected with SARS-CoV-2; assay: SARS-CoV-2 infection rate relative to infected DMSO; higher = more infection, active = 60 or less; settings: 24 h

Q: Which results are given for `C1CCC2(CC1)CCNCC2` [4,4-pentamethylenepiperidine] (10 µM)?
A: morphology score [1]: -0.0731; SARS-CoV-2 infection rate [2]: 104% (inactive)

Q: Which results are given for `O=C(N/N=C/c1ccc([N+](=O)[O-])o1)c1cc([N+](=O)[O-])cc([N+](=O)[O-])c1O` [nifursol] (10 µM)?
A: morphology score [1]: 0.0974; SARS-CoV-2 infection rate [2]: 111% (inactive)

Q: What does the source list for `N=C(N)c1ccc(/C=C/c2ccc(C(=N)N)cc2O)cc1` [hydroxystilbamidine] (10 µM)?
A: morphology score [1]: 0.115; SARS-CoV-2 infection rate [2]: 109% (inactive)

Q: With `CC[C@H]1OC(=O)C[C@@H](O)[C@H](C)[C@@H](O[C@@H]2O[C@H](C)[C@@H](O[C@H]3C[C@@](C)(O)[C@@H](O)[C@H](C)O3)[C@H](N(C)C)[C@H]2O)[C@@H](CC=O)C[C@@H](C)C(=O)/C=C/C(C)=C/[C@@H]1CO[C@@H]1O[C@H](C)[C@@H](O)[C@@H](OC)[C@H]1OC` (0.833333 µM) as the compound, how does the morphology score [1] read?
A: Its morphology score is -0.000376.

Q: What about the SARS-CoV-2 infection rate [2] of the same compound?
A: Its SARS-CoV-2 infection rate is 81% (inactive).

Q: Which results are given for `CCCCCCCCCCCCOS(=O)(=O)O` [dodecyl-sulfate] (10 µM)?
A: morphology score [1]: 0.0848; SARS-CoV-2 infection rate [2]: 103% (inactive)

Q: What does the source list for `CC(=O)[C@]1(O)Cc2c(O)c3c(c(O)c2[C@@H](O[C@H]2C[C@H](N)[C@H](O)[C@H](C)O2)C1)C(=O)c1ccccc1C3=O` [idarubicin] (0.833333 µM)?
A: morphology score [1]: -0.15; SARS-CoV-2 infection rate [2]: 106% (inactive)

Q: For `Cc1[nH]c2ccccc2c1CCNC(=O)c1cccs1` (10 µM), which morphology score [1] is on record?
A: Its morphology score is 0.142.

Q: And the SARS-CoV-2 infection rate [2]?
A: The SARS-CoV-2 infection rate was 103% (inactive).

Q: What does the source list for `COc1cc(SC)ccc1C(=O)N1CCC(Cc2ccccc2)CC1` (10 µM)?
A: morphology score [1]: 0.0267; SARS-CoV-2 infection rate [2]: 104% (inactive)

Q: For `COc1ccc2cc(-c3cc(-c4cc(Cl)cc(Cl)c4)nn3[C@@H](C)c3ccc(C(=O)NCCC(=O)O)cc3)ccc2c1` (10 µM), which morphology score [1] is on record?
A: Its morphology score is 0.164.

Q: What about the SARS-CoV-2 infection rate [2] of the same compound?
A: The SARS-CoV-2 infection rate was 106% (inactive).

Q: For `O=c1c(O)c(-c2cc(O)c(O)c(O)c2)oc2cc(O)cc(O)c12` [myricetin] (10 µM), which morphology score [1] is on record?
A: Its morphology score is 0.195.

Q: And the SARS-CoV-2 infection rate [2]?
A: The SARS-CoV-2 infection rate was 110% (inactive).

Q: How did the morphology score [1] turn out when `Cc1ccc(Cl)cc1N(CC(=O)Nc1c(F)cccc1F)S(C)(=O)=O` (10 µM) was run?
A: Its morphology score is 0.0341.

Q: And the SARS-CoV-2 infection rate [2]?
A: Its SARS-CoV-2 infection rate is 113% (inactive).

Q: Which morphology score [1] does the source give for `O=C1CN2Cc3c(ccc(Cl)c3Cl)N=C2N1` [anagrelide] (10 µM) here?
A: Its morphology score is 0.142.

Q: What about the SARS-CoV-2 infection rate [2] of the same compound?
A: Its SARS-CoV-2 infection rate is 112% (inactive).

Q: For `COc1ccc(S(=O)(=O)N2CCCN(S(=O)(=O)c3ccc(OC)c(OC)c3)CC2)cc1OC` (10 µM), which morphology score [1] is on record?
A: The morphology score was 0.209.

Q: And the SARS-CoV-2 infection rate [2]?
A: The SARS-CoV-2 infection rate was 106% (inactive).

Q: For `CC(C)(C)C[C@@H]1N[C@@H](C(=O)N[C@H]2CC[C@H](O)CC2)[C@H](c2cccc(Cl)c2F)[C@]12C(=O)Nc1cc(Cl)ccc12` (10 µM), which morphology score [1] is on record?
A: The morphology score was -0.042.

Q: What about the SARS-CoV-2 infection rate [2] of the same compound?
A: The SARS-CoV-2 infection rate was 113% (inactive).

Q: With `CNCCC=C1c2ccccc2CCc2ccccc21` [nortriptyline] (0.833333 µM) as the compound, how does the morphology score [1] read?
A: Its morphology score is -0.1.

Q: What about the SARS-CoV-2 infection rate [2] of the same compound?
A: The SARS-CoV-2 infection rate was 110% (inactive).

Q: What does the source list for `O=C(Cn1ccnc1[N+](=O)[O-])NCc1ccccc1` [benznidazole] (10 µM)?
A: morphology score [1]: 0.0566; SARS-CoV-2 infection rate [2]: 112% (inactive)

Q: For `C[C@@H](O)[C@H]1C(=O)N2C(C(=O)O)=C([C@H]3CCCO3)S[C@H]12` [faropenem] (10 µM), which morphology score [1] is on record?
A: Its morphology score is 0.121.

Q: And the SARS-CoV-2 infection rate [2]?
A: Its SARS-CoV-2 infection rate is 92.5% (inactive).

Q: Which morphology score [1] does the source give for `CC(C)(Oc1ccc(Cl)cc1)C(=O)OCCOC(=O)c1cccnc1` [etofibrate] (10 µM) here?
A: Its morphology score is 0.105.

Q: What about the SARS-CoV-2 infection rate [2] of the same compound?
A: Its SARS-CoV-2 infection rate is 105% (inactive).

Q: How did the morphology score [1] turn out when `CCOc1ccn(-c2ccc(F)cc2)c(=O)c1C(=O)Nc1ccc(Oc2ccnc(N)c2Cl)c(F)c1` (10 µM) was run?
A: The morphology score was 0.364.

Q: And the SARS-CoV-2 infection rate [2]?
A: Its SARS-CoV-2 infection rate is 107% (inactive).

Q: How did the morphology score [1] turn out when `CC(C)c1noc(N2CCC(COc3ccc(-c4ccc(S(C)(=O)=O)cc4)nc3)CC2)n1` (10 µM) was run?
A: Its morphology score is -0.0966.

Q: What about the SARS-CoV-2 infection rate [2] of the same compound?
A: Its SARS-CoV-2 infection rate is 116% (inactive).

Q: Which morphology score [1] does the source give for `O=C1CNC(=O)CN1` [piperazinedione] (0.833333 µM) here?
A: Its morphology score is 0.0804.

Q: What about the SARS-CoV-2 infection rate [2] of the same compound?
A: Its SARS-CoV-2 infection rate is 106% (inactive).

Q: With `COc1cc2c(c(OC)c1OC)-c1c(cc3c(c1OC)OCO3)CC(C)C(C)C2` (configuration not stated) [schisandrin-B] (10 µM) as the compound, how does the morphology score [1] read?
A: Its morphology score is 0.244.

Q: What about the SARS-CoV-2 infection rate [2] of the same compound?
A: Its SARS-CoV-2 infection rate is 99.5% (inactive).

Q: How did the morphology score [1] turn out when `Cc1ccc2c(Br)cc(Br)c(OC(=O)c3ccccc3)c2n1` [broxaldine] (0.833333 µM) was run?
A: The morphology score was 0.246.

Q: What about the SARS-CoV-2 infection rate [2] of the same compound?
A: The SARS-CoV-2 infection rate was 103% (inactive).

Q: How did the morphology score [1] turn out when `CC(C)CCNc1ncccc1C(=O)N1CCN(Cc2ccccc2)CC1` (10 µM) was run?
A: Its morphology score is -0.0116.

Q: And the SARS-CoV-2 infection rate [2]?
A: Its SARS-CoV-2 infection rate is 114% (inactive).

Q: How did the morphology score [1] turn out when `COCCCOc1cc(C[C@@H](C[C@H](N)[C@@H](O)C[C@H](C(=O)NCC(C)(C)C(N)=O)C(C)C)C(C)C)ccc1OC` [aliskiren-hemifumarate] (10 µM) was run?
A: Its morphology score is -0.0367.

Q: And the SARS-CoV-2 infection rate [2]?
A: The SARS-CoV-2 infection rate was 110% (inactive).

Q: Which morphology score [1] does the source give for `Cn1c(=O)c2c(ncn2CCOC(=O)C(C)(C)Oc2ccc(Cl)cc2)n(C)c1=O` [etofylline-clofibrate] (10 µM) here?
A: Its morphology score is -0.162.

Q: And the SARS-CoV-2 infection rate [2]?
A: The SARS-CoV-2 infection rate was 114% (inactive).

Source: the supplement of paper PMC13380429
